# Measured values from PubChem BioAssay (Tox21).
# Results filed as inconclusive are left out. Entries that show only a call come without a potency. A number with no mark means an inactive call. Active and inactive are the calls of the source. Unless noted, calls follow the shape of the full dose curve. Where a SMILES comes first, the peptide text is derived from it.
# Columns and labels:
# [1] = qHTS assay to identify small molecule antagonists of the vitamin D receptor (VDR) signaling pathway - cell viability counter screen (AID 743225; active = well fitted curve in the direction sought with a large enough effect in the repeat runs; an effect the other way counts as inactive or inconclusive; also: nearly all actives have a fitted effect of over 50% in size)
# Procedure, shortened: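 Compounds were pinned onto VDR-bla HEK 293T cells together with 1-alpha,25-dihydroxyvitamin D3 at 3 nM final. After 16 h at 37C and 5% CO2 plus the reporter readout, cell viability was measured by CellTiter-Glo luminescence (30 min, room temperature).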
# [2] = qHTS assay to identify small molecule agonists of the NFkB signaling pathway (AID 1159509; active = well fitted curve in the direction sought with a large enough effect in the signal ratio in the repeat runs, not every such curve was filed as active; the % refers to the signal ratio; also: series mostly up to about 61 µM)
# Procedure, shortened: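 After overnight attachment, reporter cells received test compounds, DMSO or positive controls and were incubated 5 hr at 37 C. FRET substrate was then added for 1.5 hr at room temperature before dual-emission fluorescence reading.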
# [3] = qHTS assay to identify small molecule agonists of the NFkB signaling pathway - cell viability counter screen (AID 1159515); also: series mostly up to about 61 µM; nearly all actives have a fitted effect of over 55% in size
# Procedure, shortened: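 Using the same wells as the NFkB reporter read, ME-180 NFkB-bla cells given compounds for 5 hr were assessed for viability via CellTiter-Glo, with luminescence taken after a 30 min room-temperature incubation.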
# [4] = qHTS assay to identify small molecule agonists of the endoplasmic reticulum stress response signaling pathway (AID 1159516; active = well fitted activation curve with a large enough effect in the signal ratio in the repeat runs, not every such curve was filed as active; the % refers to the signal ratio)
# Procedure, shortened: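 An ESRE-bla HeLa cell assay: compounds were pin-transferred from DMSO onto overnight-plated cells and left 5 hr at 37 C. Substrate was then loaded for 2 hr at room temperature before reading fluorescence at 460 nm and 530 nm.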
# [5] = qHTS assay to identify small molecule agonists of the endoplasmic reticulum stress response signaling pathway - cell viability counter screen (AID 1159517);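 also: HeLa cells carrying an ER stress response element beta-lactamase reporter; series mostly up to about 61 µM; nearly all actives have a fitted effect of over 50% in size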
# Procedure, shortened: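 Cells, HeLa ESRE-bla; density, 1,500/well; dosing, 5 hr at 37 C, 5% CO2; readout, CellTiter-Glo luminescence after 30 min RT.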
# [6] = qHTS assay to identify small molecule antagonists of the retinoid-related orphan receptor gamma (ROR-gamma) signaling pathway - cell viability counter screen (AID 1159520; active = well fitted curve in the direction sought with a large enough effect in the repeat runs; an effect the other way counts as inactive or inconclusive; also: nearly all actives have a fitted effect of over 50% in size)
# Procedure, shortened: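 Cytotoxicity was read from cellular ATP (CellTiter-Glo luminescence) after 16 hr at 37 C with 1 uM doxycycline induction. The inducer was added 2 hr after compound transfer to Tet-on ROR gamma CHO cells.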
# [7] = target: Nuclear receptor ROR-gamma (Homo sapiens) (UniProt P51449); assay: qHTS assay to identify small molecule antagonists of the retinoid-related orphan receptor gamma (ROR-gamma) signaling pathway (AID 1159521; active = well fitted curve in the direction sought with a large enough effect in the repeat runs; an effect the other way counts as inactive or inconclusive;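 also: CHO cells with doxycycline inducible ROR-gamma driving an RORE luciferase reporter; top concentration of the series differs between compounds; nearly all actives have a fitted effect of over 50% in size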)
# Procedure, shortened: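 Test compounds were applied to Tet-on RORγ CHO cells 2 h ahead of doxycycline hyclate (1 uM final). Luciferase reporter activity was quantified by luminescence after 16 h at 37 C and 5% CO2.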
# [8] = qHTS assay to identify small molecule agonists of the AP-1 signaling pathway - cell viability counter screen (AID 1159525); also: nearly all actives have a fitted effect of over 55% in size
# Procedure, shortened: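 Luminescent ATP readout (Cell Titer Glo, 30 min RT), normalised to DMSO and tetra n-octyl ammonium bromide controls. Cells were ME-180 AP-1-bla in 0.5% dialyzed FBS Opti-MEM, with a 5 h, 37 °C compound exposure.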
# [9] = qHTS assay to identify small molecule agonists of the AP-1 signaling pathway (AID 1159526)
# [10] = target: Retinoic acid receptor RXR-alpha (Homo sapiens) (UniProt P19793); assay: qHTS assay to identify small molecule agonists of the RXR signaling pathway (AID 1159527); also: nearly all actives have a fitted effect of over 35% in size; also: potency is read from the fitted curve at half-maximal effect
# Retinoic acid receptor RXR-alpha (Homo sapiens), sequence (P19793 whole entry, looked up): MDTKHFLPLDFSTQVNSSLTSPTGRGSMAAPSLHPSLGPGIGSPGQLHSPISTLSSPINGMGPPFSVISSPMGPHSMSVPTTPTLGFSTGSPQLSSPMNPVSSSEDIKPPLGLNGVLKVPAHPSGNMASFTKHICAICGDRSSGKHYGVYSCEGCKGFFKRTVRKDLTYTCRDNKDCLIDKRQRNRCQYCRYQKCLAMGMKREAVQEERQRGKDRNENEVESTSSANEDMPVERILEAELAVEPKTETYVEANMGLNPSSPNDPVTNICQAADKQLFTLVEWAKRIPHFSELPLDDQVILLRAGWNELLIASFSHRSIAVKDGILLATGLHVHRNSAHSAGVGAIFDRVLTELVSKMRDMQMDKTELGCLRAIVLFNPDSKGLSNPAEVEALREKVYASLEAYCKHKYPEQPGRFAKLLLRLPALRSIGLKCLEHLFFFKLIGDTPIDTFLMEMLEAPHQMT
# Procedure, shortened: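 Using 9-cis retinoic acid as the reference agonist, chemicals were tested in HEK 293T cells […] for 16 hr; substrate loading lasted 2 hr at room temperature.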
Compound,outcome [1],outcome [2],outcome [3],outcome [4],outcome [5],"activity, negative = cytotoxicity [6]","activity change, negative = inhibition [7]","viability change, negative = cytotoxic [8]",activation [9],activation [10],outcome [6],outcome [7],outcome [8],outcome [9],Potency [10]
CN1C[C@@H]2C[C@H]1CN2c1cc2c(cc1F)c(=O)c(C(=O)O)cn2C1CC1,inactive,inactive,inactive,inactive,inactive,0.279% [at 19 µM],4.47% [at 19 µM],6.22% [at 15.8 µM],-4.01% [at 15.8 µM],12.3% [at 15.8 µM],,,,,
CCCC(CC)c1ccccc1 (stereo not given),inactive,inactive,inactive,inactive,inactive,,,,,,inactive,inactive,inactive,inactive,inactive
CCOC(CN1CCN(CC(C)C(=O)c2ccccc2)CC1)c1ccccc1 (stereo not given),inactive,inactive,inactive,inactive,inactive,-1.7% [at 19 µM],-4.62% [at 19 µM],14.4% [at 15.8 µM],5.61% [at 15.8 µM],-12% [at 15.8 µM],,,,,
Cc1c(Cl)cccc1Cl,inactive,inactive,inactive,inactive,inactive,,,,,,inactive,inactive,inactive,inactive,inactive
CCCCCCCCCCOC(C)=O,inactive,inactive,inactive,inactive,inactive,,,,,,inactive,inactive,inactive,inactive,inactive
CC(C)=CCC[C@@](C)(O)[C@H]1CC=C(C)CC1,inactive,inactive,inactive,inactive,inactive,,,,,,inactive,inactive,inactive,inactive,inactive
CC/C=C\CCOC(=O)c1ccccc1O,inactive,inactive,inactive,inactive,inactive,,,,,,inactive,inactive,inactive,inactive,inactive
OCC1(CO)COCOC1,inactive,inactive,inactive,inactive,inactive,,,,,,inactive,inactive,inactive,inactive,inactive
c1ccc2c(CC3=NCCN3)cccc2c1,inactive,inactive,inactive,inactive,inactive,,,,,,inactive,inactive,inactive,inactive,inactive
CC(=O)CC(=O)OC(C)(C)C,inactive,inactive,inactive,inactive,inactive,,,,,,inactive,inactive,inactive,inactive,inactive
O=C(CCCCC(=O)Nc1c(I)cc(I)c(C(=O)O)c1I)Nc1c(I)cc(I)c(C(=O)O)c1I,inactive,inactive,inactive,inactive,inactive,,,,,,inactive,inactive,inactive,inactive,inactive
Nc1nc(-c2ccccc2)c(Br)c(=O)[nH]1,inactive,inactive,inactive,inactive,inactive,,,,,,inactive,inactive,inactive,inactive,inactive
C=CCOC(=O)CCCCCC,inactive,inactive,inactive,inactive,inactive,,,,,,inactive,inactive,inactive,inactive,inactive
CCN1CCCC1CN (stereo not given),inactive,inactive,inactive,inactive,inactive,,,,,,inactive,inactive,inactive,inactive,inactive
N[C@@H](CSCCCO)C(=O)O,inactive,inactive,inactive,inactive,inactive,0.802% [at 19 µM],25% [at 19 µM],8.07% [at 15.8 µM],5.26% [at 15.8 µM],12.4% [at 15.8 µM],,,,,
C=CC/C=C/C,inactive,inactive,inactive,inactive,inactive,,,,,,inactive,inactive,inactive,inactive,inactive
CC1=C(C(=O)O)N2C(=O)[C@@H](NC(=O)[C@H](N)C3=CCC=CC3)[C@H]2SC1,inactive,inactive,inactive,inactive,inactive,,,,,,inactive,inactive,inactive,inactive,inactive
COc1cc(OC)nc(O[C@H](C(=O)O)C(OC)(c2ccccc2)c2ccccc2)n1,inactive,inactive,inactive,inactive,inactive,,,,,,inactive,inactive,inactive,inactive,inactive
Cc1ccccc1C(N)=O,inactive,inactive,inactive,inactive,inactive,,,,,,inactive,inactive,inactive,inactive,inactive
CC1CCc2c(N3CCC(O)CC3)c(F)cc3c(=O)c(C(=O)O)cn1c23 (stereo not given),inactive,inactive,inactive,inactive,inactive,,,,,,inactive,inactive,inactive,inactive,inactive
CN(C)CCCO[C@@H]1[C@H]2OC(C)(C)O[C@H]2O[C@@H]1C(O)CO (stereo not given in full),inactive,inactive,inactive,inactive,inactive,,,,,,inactive,inactive,inactive,inactive,inactive
Cn1c(=O)c2[nH]c(Br)nc2n(C)c1=O,inactive,inactive,inactive,inactive,inactive,,,,,,inactive,inactive,inactive,inactive,inactive
CCO[Si](CC)(OCC)OCC,inactive,inactive,inactive,inactive,inactive,,,,,,inactive,inactive,inactive,inactive,inactive
CC1(C)O[C@H]2CC(=O)OC[C@]23[C@H]2CC[C@@]4(C)[C@H](c5ccoc5)OC(=O)[C@H]5O[C@]54[C@]2(C)C(=O)C[C@@H]13,inactive,inactive,inactive,inactive,inactive,,,,,,inactive,inactive,inactive,inactive,inactive

Compound,outcome [1],outcome [2],outcome [3],outcome [4],outcome [5],"activity, negative = cytotoxicity [6]","activity change, negative = inhibition [7]","viability change, negative = cytotoxic [8]",activation [9],activation [10],outcome [6],outcome [7],outcome [8],outcome [9],Potency [10]
C/C=C(\C)C(=O)OCCc1ccccc1,inactive,inactive,inactive,inactive,inactive,,,,,,inactive,inactive,inactive,inactive,inactive
CN(C)C(C)(C)CO,inactive,inactive,inactive,inactive,inactive,,,,,,inactive,inactive,inactive,inactive,inactive
CN(C)CCCCl,inactive,inactive,inactive,inactive,inactive,,,,,,inactive,inactive,inactive,inactive,inactive
Cc1ccnc(N)c1,inactive,inactive,inactive,inactive,inactive,,,,,,inactive,inactive,inactive,inactive,inactive
CO[C@@]1(NC(=O)Cc2cccs2)C(=O)N2C(C(=O)O)=C(COC(N)=O)CS[C@@H]21,inactive,inactive,inactive,inactive,inactive,,,,,,inactive,inactive,inactive,inactive,inactive
Cc1ccc(N)cc1S(=O)(=O)O,inactive,inactive,inactive,inactive,inactive,,,,,,inactive,inactive,inactive,inactive,inactive
O=C=NCC1CCCC(CN=C=O)C1 (stereo not given),inactive,inactive,inactive,inactive,inactive,,,,,,inactive,inactive,inactive,inactive,inactive
O=C1OCCO1,inactive,inactive,inactive,inactive,inactive,,,,,,inactive,inactive,inactive,inactive,inactive
O=C(O)CONC(=O)c1ccccc1,inactive,inactive,inactive,inactive,inactive,,,,,,inactive,inactive,inactive,inactive,inactive
CCCCSCCCC,inactive,inactive,inactive,inactive,inactive,,,,,,inactive,inactive,inactive,inactive,21.9 µM (active)
COC(C)(OC)OC,inactive,inactive,inactive,inactive,inactive,,,,,,inactive,inactive,inactive,inactive,inactive
CCc1occc(=O)c1O,inactive,inactive,inactive,inactive,inactive,,,,,,inactive,inactive,inactive,inactive,inactive
COc1cc(/C=C/C(N)=O)cc(OC)c1OC,inactive,inactive,inactive,inactive,inactive,,,,,,inactive,inactive,inactive,inactive,inactive
O=NN(CCCl)C(=O)NC1CCCCC1,inactive,inactive,inactive,inactive,inactive,,,,,,inactive,inactive,inactive,inactive,inactive
CCNC(=O)NCc1cccc(Cl)c1,inactive,inactive,inactive,inactive,inactive,,,,,,inactive,inactive,inactive,inactive,inactive
C[C@H]1[C@@H](c2ccccc2)NC(=O)N1C,inactive,inactive,inactive,inactive,inactive,,,,,,inactive,inactive,inactive,inactive,inactive
CC(O)COC(C)(C)C (stereo not given),inactive,inactive,inactive,inactive,inactive,,,,,,inactive,inactive,inactive,inactive,inactive
CC(=O)CC(=O)Nc1ccc(C)cc1C,inactive,inactive,inactive,inactive,inactive,,,,,,inactive,inactive,inactive,inactive,inactive
OC1(c2ccc(Cl)cc2)CCNCC1,inactive,inactive,inactive,inactive,inactive,,,,,,inactive,inactive,inactive,inactive,inactive
CC(C)CCOC(=O)c1ccccc1,inactive,inactive,inactive,inactive,inactive,,,,,,inactive,inactive,inactive,inactive,inactive
CC1=NN(c2ccc(S(=O)(=O)O)cc2)C(=O)C1,inactive,inactive,inactive,inactive,inactive,,,,,,inactive,inactive,inactive,inactive,inactive
CCCCCC(C)O (stereo not given),inactive,inactive,inactive,inactive,inactive,,,,,,inactive,inactive,inactive,inactive,inactive
CC(=O)N[C@@H](CO)C(=O)N[C@@H](CC(=O)O)C(=O)N[C@@H](CCCCN)C(=O)N1CCC[C@H]1C(=O)O (Ac-SDKP-OH),inactive,inactive,inactive,inactive,inactive,,,,,,inactive,inactive,inactive,inactive,inactive
Cc1c(C(=O)c2c[nH]n(C)c2=O)ccc(S(C)(=O)=O)c1C1=NOCC1,inactive,inactive,inactive,inactive,inactive,,,,,,inactive,inactive,inactive,inactive,inactive
